PubChem BioAssay (EPA / NIEHS)
Results filed as inconclusive are left out. The source made the active and inactive calls. The calls were made as follows: active = hit-call score of the fitted dose curve at least 0.9, where 1 is the maximum; inconclusive = response in the unintended direction; inactive = score below 0.9.

Columns and labels:
[1] = molecular target: Muscarinic acetylcholine receptor M2 (Homo sapiens) (UniProt P08172); assay: NVS_GPCR_hM2: NovaScreen (NVS) G Protein-Coupled Receptor Assay for human Muscarinic, M2 Receptor (AID 2283273)
Chain of Muscarinic acetylcholine receptor M2 (Homo sapiens) (P08172 whole entry, looked up): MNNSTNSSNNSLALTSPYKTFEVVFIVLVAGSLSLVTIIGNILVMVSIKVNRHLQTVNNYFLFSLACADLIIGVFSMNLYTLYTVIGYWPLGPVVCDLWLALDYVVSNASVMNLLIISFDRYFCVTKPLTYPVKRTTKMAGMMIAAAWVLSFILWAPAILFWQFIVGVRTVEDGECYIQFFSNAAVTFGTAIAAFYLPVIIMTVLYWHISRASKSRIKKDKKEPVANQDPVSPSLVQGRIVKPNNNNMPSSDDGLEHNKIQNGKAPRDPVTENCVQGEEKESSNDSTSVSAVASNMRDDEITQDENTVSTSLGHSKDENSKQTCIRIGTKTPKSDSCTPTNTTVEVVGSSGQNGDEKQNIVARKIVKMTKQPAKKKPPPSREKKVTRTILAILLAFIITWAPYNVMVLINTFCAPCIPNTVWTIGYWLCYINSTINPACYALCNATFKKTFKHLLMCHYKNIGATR
Outline: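 Cell-free radioligand binding using membranes from CHO cells expressing the receptor; filter-based scintillation counting after 1 hour of compound exposure. Loss of specific binding relative to DMSO baseline; primary screen at 25 uM in duplicate, actives then run in concentration series.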

[2] = molecular target: Neuropeptide Y receptor type 2 (Homo sapiens) (UniProt P49146); assay: NVS_GPCR_hNPY2: NovaScreen (NVS) G Protein-Coupled Receptor Assay for human Neuropeptide Receptor Y2 (NPY2) (AID 2283277)
Chain of Neuropeptide Y receptor type 2 (Homo sapiens) (P49146 whole entry, looked up): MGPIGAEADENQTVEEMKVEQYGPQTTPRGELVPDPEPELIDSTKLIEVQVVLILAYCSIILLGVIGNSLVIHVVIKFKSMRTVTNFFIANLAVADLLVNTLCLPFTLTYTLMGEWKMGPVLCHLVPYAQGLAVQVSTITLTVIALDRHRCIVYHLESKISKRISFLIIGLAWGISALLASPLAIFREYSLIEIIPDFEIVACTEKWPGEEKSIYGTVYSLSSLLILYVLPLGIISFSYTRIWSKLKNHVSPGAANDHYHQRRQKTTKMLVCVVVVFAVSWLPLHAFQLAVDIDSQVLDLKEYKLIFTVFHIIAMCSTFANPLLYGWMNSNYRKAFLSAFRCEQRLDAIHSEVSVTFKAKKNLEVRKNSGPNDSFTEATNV
Outline: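 Radioligand binding on membranes extracted from SK-N-MC cells, cell-free, read 1 h after dosing by filter-based scintillation counting. Loss of signal vs DMSO. Primary screen in duplicate at 25 uM; actives followed up in concentration-response up to 50 uM.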

[3] = molecular target: rat Adrenergic Receptor, Beta (Adrb), Non-selective Binding, Adrb1 (gene 24925) (UniProt P18090); assay: NVS_GPCR_rAdrb_NonSelective: NovaScreen (NVS) G Protein-Coupled Receptor Assay for rat Adrenergic Receptor, Beta (Adrb), Non-selective Binding (AID 2283298)
Chain of rat Adrenergic Receptor, Beta (Adrb), Non-selective Binding, Adrb1 (gene 24925) (P18090 whole entry, looked up): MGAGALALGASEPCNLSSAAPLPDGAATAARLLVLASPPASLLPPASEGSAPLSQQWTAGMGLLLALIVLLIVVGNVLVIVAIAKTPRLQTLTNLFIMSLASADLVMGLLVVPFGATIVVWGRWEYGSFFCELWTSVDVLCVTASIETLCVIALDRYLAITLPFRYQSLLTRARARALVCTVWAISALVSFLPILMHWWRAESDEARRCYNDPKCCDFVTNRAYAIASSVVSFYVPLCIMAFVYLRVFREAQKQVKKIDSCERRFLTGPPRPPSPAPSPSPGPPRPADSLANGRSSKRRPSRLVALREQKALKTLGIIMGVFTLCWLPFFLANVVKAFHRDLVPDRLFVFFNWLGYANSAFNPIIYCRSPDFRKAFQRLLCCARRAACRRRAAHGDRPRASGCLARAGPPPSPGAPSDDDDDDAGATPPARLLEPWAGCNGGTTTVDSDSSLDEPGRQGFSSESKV
Outline: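 Non-selective beta-adrenergic radioligand binding in rat cortical membranes, 1 h incubation, filter-based scintillation read-out. Primary screen 25 uM in duplicate; hits retested in concentration-response up to 50 uM, DMSO baseline.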

[4] = system: guinea pig Atrionatriuretic Peptide Receptor A (ANPA), gene 100135578; assay: NVS_GPCR_gANPA: NovaScreen (NVS) G Protein-Coupled Receptor Assay for guinea pig Atrionatriuretic Peptide Receptor A (ANPA) (AID 2283291)
Outline: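 Radioligand binding to guinea pig cerebellar membranes was measured after 1 h by filter-based scintillation counting. Chemicals were tested in duplicate at 25 uM, with hits run in concentration-response to a maximum of 50 uM. Binding loss was fitted against DMSO.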

[5] = system: rabbit Platelet Activating Factor Receptor (PAF), gene 100354046; assay: NVS_GPCR_rabPAF: NovaScreen (NVS) G Protein-Coupled Receptor Assay for rabbit Platelet Activating Factor Receptor (PAF) (AID 2283287)
Outline: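 Rabbit platelet membrane preparation; radioligand displacement read by filter-based scintillation counting 1 h after dosing, loss of signal versus DMSO. Primary screen in duplicate at 25 uM, actives followed up in concentration series.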

[6] = molecular target: human Opioid Receptor Mu (Opiate Mu), OPRM1 (gene 4988) (UniProt P35372); assay: NVS_GPCR_hOpiate_mu: NovaScreen (NVS) G Protein-Coupled Receptor Assay for human Opioid Receptor Mu (Opiate Mu) (AID 2283290);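 also: hits lower bound tracer signal versus DMSO meaning displacement of the ligand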
Chain of human Opioid Receptor Mu (Opiate Mu), OPRM1 (gene 4988) (P35372 whole entry, looked up): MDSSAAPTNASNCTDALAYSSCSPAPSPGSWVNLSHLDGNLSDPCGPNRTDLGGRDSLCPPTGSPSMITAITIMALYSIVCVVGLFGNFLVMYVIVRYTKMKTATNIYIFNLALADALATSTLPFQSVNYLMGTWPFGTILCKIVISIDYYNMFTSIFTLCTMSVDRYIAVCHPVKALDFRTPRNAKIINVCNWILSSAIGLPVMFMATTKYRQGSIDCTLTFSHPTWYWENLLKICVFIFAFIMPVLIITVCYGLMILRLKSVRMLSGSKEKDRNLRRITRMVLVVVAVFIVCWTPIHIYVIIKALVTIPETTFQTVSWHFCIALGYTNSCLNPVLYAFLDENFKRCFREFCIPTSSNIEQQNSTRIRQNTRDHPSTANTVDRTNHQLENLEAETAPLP
Outline: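 CHO-derived receptor protein, cell-free; radioligand displacement, filtration + scintillation counting, read at 2.5 h. DMSO = negative control/baseline. Primary: 25 uM single conc, duplicate; secondary: concentration series.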

[7] = molecular target: human Muscarinic, M4 Receptor, CHRM4 (gene 1132) (UniProt P08173); assay: NVS_GPCR_hM4: NovaScreen (NVS) G Protein-Coupled Receptor Assay for human Muscarinic, M4 Receptor (AID 2283274)
Chain of human Muscarinic, M4 Receptor, CHRM4 (gene 1132) (P08173 whole entry, looked up): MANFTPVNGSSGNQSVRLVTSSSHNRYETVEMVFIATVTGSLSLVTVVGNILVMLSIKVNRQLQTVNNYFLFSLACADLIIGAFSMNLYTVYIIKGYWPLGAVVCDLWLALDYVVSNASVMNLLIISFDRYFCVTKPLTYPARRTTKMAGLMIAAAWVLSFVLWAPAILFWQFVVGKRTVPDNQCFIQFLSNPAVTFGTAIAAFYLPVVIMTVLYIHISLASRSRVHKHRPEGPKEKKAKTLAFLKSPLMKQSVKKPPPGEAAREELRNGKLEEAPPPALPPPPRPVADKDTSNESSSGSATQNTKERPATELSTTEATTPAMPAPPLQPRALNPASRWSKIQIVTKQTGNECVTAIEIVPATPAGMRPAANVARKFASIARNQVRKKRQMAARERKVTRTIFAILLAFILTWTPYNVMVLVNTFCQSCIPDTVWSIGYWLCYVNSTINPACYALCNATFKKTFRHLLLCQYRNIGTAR
Outline: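 Cell-free radioligand displacement using CHO-derived human M4 receptor protein, 1 h after dosing; bound radioactivity by filtration and scintillation counting. Primary screen single 25 uM duplicate, actives followed in concentration series.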

[8] = molecular target: human Neurotensin Receptor (NTS), NTSR1 (gene 4923) (UniProt P30989); assay: NVS_GPCR_hNTS: NovaScreen (NVS) G Protein-Coupled Receptor Assay for human Neurotensin Receptor (NTS) (AID 2283279)
Chain of human Neurotensin Receptor (NTS), NTSR1 (gene 4923) (P30989 whole entry, looked up): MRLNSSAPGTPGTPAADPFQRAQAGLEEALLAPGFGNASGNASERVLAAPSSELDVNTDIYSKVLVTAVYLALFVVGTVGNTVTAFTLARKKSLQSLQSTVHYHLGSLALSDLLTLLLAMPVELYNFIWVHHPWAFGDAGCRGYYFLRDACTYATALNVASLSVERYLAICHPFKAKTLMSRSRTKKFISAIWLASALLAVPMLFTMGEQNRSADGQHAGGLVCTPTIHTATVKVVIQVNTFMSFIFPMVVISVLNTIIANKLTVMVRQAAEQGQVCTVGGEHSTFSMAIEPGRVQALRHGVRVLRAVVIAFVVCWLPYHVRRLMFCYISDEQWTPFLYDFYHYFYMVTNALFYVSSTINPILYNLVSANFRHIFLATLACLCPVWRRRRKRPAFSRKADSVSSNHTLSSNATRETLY
Outline: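 Radioligand displacement on human NTSR1 protein from CHO cells, cell-free, 1 h, filter-based scintillation counting. Primary screen at 25 uM in duplicate; hits rerun in concentration-response up to 50 uM.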

[9] = molecular target: rat Adrenergic, Alpha 1A Receptor (Adra1A), Adra1a (gene 29412) (UniProt P43140); assay: NVS_GPCR_rAdra1A: NovaScreen (NVS) G Protein-Coupled Receptor Assay for rat Adrenergic, Alpha 1A Receptor (Adra1A) (AID 2283296)
Chain of rat Adrenergic, Alpha 1A Receptor (Adra1A), Adra1a (gene 29412) (P43140 whole entry, looked up): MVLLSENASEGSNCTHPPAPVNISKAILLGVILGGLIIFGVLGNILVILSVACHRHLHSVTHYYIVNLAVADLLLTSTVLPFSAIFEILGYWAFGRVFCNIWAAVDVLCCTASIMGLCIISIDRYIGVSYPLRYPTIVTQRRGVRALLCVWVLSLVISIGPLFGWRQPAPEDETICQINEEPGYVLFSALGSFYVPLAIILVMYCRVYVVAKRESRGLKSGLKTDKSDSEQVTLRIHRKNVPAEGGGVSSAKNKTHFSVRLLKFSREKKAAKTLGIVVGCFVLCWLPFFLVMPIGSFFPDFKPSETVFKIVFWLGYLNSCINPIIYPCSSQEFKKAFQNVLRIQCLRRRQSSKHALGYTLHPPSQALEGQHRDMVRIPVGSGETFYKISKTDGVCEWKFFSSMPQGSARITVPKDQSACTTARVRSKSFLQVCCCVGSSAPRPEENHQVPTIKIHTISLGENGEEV
Outline: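 Rat cortical membranes pretreated with chlorethyl clonidine; competitive radioligand displacement, 1 h. Filter-based scintillation counting. Primary screen in duplicate at 25 uM, actives followed in concentration series.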

[10] = molecular target: human Neurokinin, NK2 Receptor, TACR2 (gene 6865) (UniProt P21452); assay: NVS_GPCR_hNK2: NovaScreen (NVS) G Protein-Coupled Receptor Assay for human Neurokinin, NK2 Receptor (AID 2283278);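 also: actives reduce bound radioligand signal relative to DMSO baseline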
Chain of human Neurokinin, NK2 Receptor, TACR2 (gene 6865) (P21452 whole entry, looked up): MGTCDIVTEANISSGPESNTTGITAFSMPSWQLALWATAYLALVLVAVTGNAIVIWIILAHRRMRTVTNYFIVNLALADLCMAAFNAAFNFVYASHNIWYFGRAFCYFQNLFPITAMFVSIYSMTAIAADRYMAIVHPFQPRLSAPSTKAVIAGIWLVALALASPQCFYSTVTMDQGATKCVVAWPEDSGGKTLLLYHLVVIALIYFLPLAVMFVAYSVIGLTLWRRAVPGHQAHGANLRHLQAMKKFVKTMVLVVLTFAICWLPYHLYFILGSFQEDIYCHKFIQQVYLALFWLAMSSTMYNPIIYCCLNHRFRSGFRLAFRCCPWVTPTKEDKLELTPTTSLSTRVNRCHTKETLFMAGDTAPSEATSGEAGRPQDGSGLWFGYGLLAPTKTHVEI
Outline: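 Filter-based scintillation counting measured radioligand bound to receptor extracted from CHO cells, 4 hours after compound addition. Chemicals screened first at 25 uM in duplicate, with actives retested in concentration series relative to DMSO.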

[11] = molecular target: rat Serotonin, 5-Hydroxytryptamine Receptor (5HT), Non-Selective Binding, Htr1a (gene 24473) (UniProt P19327); assay: NVS_GPCR_r5HT_NonSelective: NovaScreen (NVS) G Protein-Coupled Receptor Assay for rat Serotonin, 5-Hydroxytryptamine Receptor (5HT), Non-Selective Binding (AID 2283295)
Outline: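 Radioligand displacement on rat cortical membranes, 1 h incubation, filter-based scintillation counting. Primary duplicates at 25 uM, actives retested in concentration series; loss of signal fitted against DMSO as baseline.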

[12] = molecular target: human Neuropeptide Receptor Y1 (NPY1), NPY1R (gene 4886) (UniProt P25929); assay: NVS_GPCR_hNPY1: NovaScreen (NVS) G Protein-Coupled Receptor Assay for human Neuropeptide Receptor Y1 (NPY1) (AID 2283276)
Chain of human Neuropeptide Receptor Y1 (NPY1), NPY1R (gene 4886) (P25929 whole entry, looked up): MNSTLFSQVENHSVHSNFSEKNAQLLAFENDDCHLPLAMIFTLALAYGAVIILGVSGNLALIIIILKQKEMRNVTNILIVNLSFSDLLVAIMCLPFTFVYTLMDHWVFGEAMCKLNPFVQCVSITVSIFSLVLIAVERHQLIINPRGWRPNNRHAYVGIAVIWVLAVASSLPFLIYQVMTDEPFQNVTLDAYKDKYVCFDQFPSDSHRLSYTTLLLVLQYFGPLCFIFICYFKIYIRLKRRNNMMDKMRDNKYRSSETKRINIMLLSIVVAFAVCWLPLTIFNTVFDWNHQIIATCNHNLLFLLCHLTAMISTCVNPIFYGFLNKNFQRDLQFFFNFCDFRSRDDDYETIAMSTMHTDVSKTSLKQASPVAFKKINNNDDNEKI
Outline: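 Cell-free radioligand binding using receptor extracted from SK-N-MC cells, 1 h incubation, filter-based scintillation counting. Primary screen single concentration 25 uM in duplicate; actives followed in concentration series. Loss of bound signal scored versus DMSO.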

[13] = molecular target: mouse Cholecystokinin, CCK1 Receptor (CCKA), Cckar (gene 12425) (UniProt O08786); assay: NVS_GPCR_mCCKAPeripheral: NovaScreen (NVS) G Protein-Coupled Receptor Assay for mouse Cholecystokinin, CCK1 Receptor (CCKA) (AID 2283285)
Chain of mouse Cholecystokinin, CCK1 Receptor (CCKA), Cckar (gene 12425) (O08786 whole entry, looked up): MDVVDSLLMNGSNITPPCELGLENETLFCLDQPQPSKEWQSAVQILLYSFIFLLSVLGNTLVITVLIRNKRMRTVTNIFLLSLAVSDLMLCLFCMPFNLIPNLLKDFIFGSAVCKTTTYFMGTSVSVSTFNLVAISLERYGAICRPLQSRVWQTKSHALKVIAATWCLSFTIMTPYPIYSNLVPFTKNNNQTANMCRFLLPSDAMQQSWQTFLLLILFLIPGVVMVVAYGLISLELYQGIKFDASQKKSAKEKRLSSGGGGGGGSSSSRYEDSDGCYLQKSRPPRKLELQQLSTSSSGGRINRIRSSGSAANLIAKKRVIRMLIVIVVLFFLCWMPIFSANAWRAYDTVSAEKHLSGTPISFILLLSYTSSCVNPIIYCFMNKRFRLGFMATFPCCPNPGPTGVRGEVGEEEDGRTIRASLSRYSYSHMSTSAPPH
Outline: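 Radioligand competitive displacement on mouse pancreatic membranes, 2 h incubation; filter-based scintillation counting, loss of signal versus DMSO. Single-concentration screen at 25 uM in duplicate, actives retested in concentration-response up to 50 uM.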

[14] = molecular target: human Vasopressin 1A Receptor (V1A), AVPR1A (gene 552) (UniProt P37288); assay: NVS_GPCR_hV1A: NovaScreen (NVS) G Protein-Coupled Receptor Assay for human Vasopressin 1A Receptor (V1A) (AID 2283284)
Outline: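 Cell-free radioligand displacement on human platelet preparations, 1.5 h incubation, filter-based scintillation counting. Chemicals first tested in duplicate at 25 uM; actives then run in concentration-response up to 50 uM, loss of signal fitted against DMSO.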

[15] = molecular target: guinea pig Bradykinin Receptor B2 (BK2), BDKRB2 (gene 100135486) (UniProt O70526); assay: NVS_GPCR_gBK2: NovaScreen (NVS) G Protein-Coupled Receptor Assay for guinea pig Bradykinin Receptor B2 (BK2) (AID 2283292)
Chain of guinea pig Bradykinin Receptor B2 (BK2), BDKRB2 (gene 100135486) (O70526 whole entry, looked up): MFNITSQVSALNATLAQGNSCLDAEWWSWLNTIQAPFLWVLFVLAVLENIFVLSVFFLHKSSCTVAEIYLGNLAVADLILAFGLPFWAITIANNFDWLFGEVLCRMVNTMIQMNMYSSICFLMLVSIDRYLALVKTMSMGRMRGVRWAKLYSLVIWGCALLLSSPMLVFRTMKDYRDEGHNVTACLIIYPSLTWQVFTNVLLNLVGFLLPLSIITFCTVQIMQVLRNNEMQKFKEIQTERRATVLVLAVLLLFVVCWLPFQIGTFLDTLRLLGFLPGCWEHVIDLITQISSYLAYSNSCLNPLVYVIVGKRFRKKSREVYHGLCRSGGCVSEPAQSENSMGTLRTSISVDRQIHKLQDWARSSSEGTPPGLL
Outline: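 Radioligand displacement on guinea pig ileum membranes for 1 h, read by filter-based scintillation counting; loss of signal relative to DMSO. Compounds were screened in duplicate at 25 uM, and those passing the threshold were retested in concentration-response up to 50 uM.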

## CCNP(=S)(OC)O/C(C)=C/C(=O)OC(C)C (stereo not given)
[1]
  outcome: inactive
[2]
  outcome: inactive
[3]
  outcome: inactive

## CNC(=O)N(C)c1nnc(C(C)(C)C)s1
[4]
  outcome: inactive

## COP(=S)(OC)SCn1nnc2ccccc2c1=O
[5]
  AC50: 25 µM (active)
[6]
  outcome: inactive

## CCNC(=O)NC(=O)C(C#N)=NOC
[7]
  outcome: inactive

## COP(=O)(OC)O/C(C)=C/C(=O)N(C)C
[8]
  outcome: inactive
[9]
  outcome: inactive

## Cc1c(COC(=O)[C@@H]2[C@H](/C=C(\Cl)C(F)(F)F)C2(C)C)cccc1-c1ccccc1
[10]
  outcome: inactive

## CNC(=O)Oc1cccc2ccccc12
[9]
  outcome: inactive

## O=c1n(Cl)c(=O)n(Cl)c(=O)n1Cl
[5]
  outcome: inactive

## N#CN=C1SCCN1Cc1ccc(Cl)nc1
[2]
  outcome: inactive

## CCCN(CC)CC1COC2(CCC(C(C)(C)C)CC2)O1 (stereo not given)
[1]
  AC50: 4.96 µM (active)
[7]
  AC50: 3.3 µM (active)

## COC(=O)N(C(=O)N1CO[C@@]2(C(=O)OC)Cc3cc(Cl)ccc3C2=N1)c1ccc(OC(F)(F)F)cc1
[11]
  outcome: inactive

## O=C(Nc1ccccc1-c1ccc(Cl)cc1)c1cccnc1Cl
[8]
  outcome: inactive

## CCCC(=NOCC)C1=C(O)CC(CC(C)SCC)CC1=O (stereo not given)
[5]
  outcome: inactive

## Cc1cc(C)nc(Nc2ccccc2)n1
[1]
  AC50: 4.96 µM (active)
[7]
  AC50: 14.9 µM (active)

## CC1(C)CON(Cc2ccccc2Cl)C1=O
[5]
  outcome: inactive

## CCCCC(O)(Cn1cncn1)c1ccc(Cl)cc1Cl (stereo not given)
[1]
  outcome: inactive
[12]
  outcome: inactive
[13]
  outcome: inactive
[6]
  AC50: 4.96 µM (active)

## CCOC(=O)C(C)OC(=O)c1cc(Oc2ccc(C(F)(F)F)cc2Cl)ccc1[N+](=O)[O-] (stereo not given)
[13]
  outcome: inactive

## Nc1c(Cl)c(Cl)nc(C(=O)O)c1Cl
[5]
  outcome: inactive

## CN/C(=N\[N+](=O)[O-])NCc1cnc(Cl)s1
[14]
  outcome: inactive

## CCCCC(C#N)(Cn1cncn1)c1ccc(Cl)cc1 (stereo not given)
[1]
  AC50: 14.6 µM (active)
[7]
  AC50: 7.69 µM (active)

## CCSC(=O)N1CCCCCC1
[1]
  AC50: 6.85 µM (active)
[7]
  AC50: 4.96 µM (active)
[4]
  outcome: inactive

## CC(C)=CC1C(C(=O)OCc2coc(Cc3ccccc3)c2)C1(C)C (stereo not given)
[6]
  AC50: 7.58 µM (active)

## COC(=O)NC(=S)Nc1ccccc1NC(=S)NC(=O)OC
[15]
  outcome: inactive
